In PubChem BioAssay one finds z-score and composite z-score data, which are given here for five compounds.

The nature of assay [1]: compound effects on lung adenocarcinoma cell viability – A549, calcein-AM fluorescence, 48 h, basal, profiling panel (AID 1162). Note: test concentration not given here. Particulars: higher = more signal.
A short description of assay [2]: compound effects on differentiated 3T3-L1 adipocyte viability – cell-based, 3T3-L1 adipocytes, calcein-AM fluorescence, 48 h, basal, profiling panel (AID 1163). Note: test concentration not given here. Particulars: 3T3-L1 adipocytes viability, higher = more signal.
The nature of assay [3]: compound effects on hepatocellular carcinoma cell viability – HepG2, calcein-AM fluorescence, 48 h, basal, profiling panel (AID 1164). Note: test concentration not given here. As to conditions: higher = more signal.
Assay [4] can be described thus: compound effects on multiple myeloma cell viability – MM1S, calcein-AM fluorescence, 48 h, basal, profiling panel (AID 1165). Note: test concentration not given here. As to conditions: higher = more signal.
Assay [5] in a line: calcein-AM signal in unstimulated myeloma cells – cell-based, calcein-AM fluorescence, 48 h, PK04 Diversity Set, profiling panel (AID 1166).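 Note: cells grown under basal conditions without added stimulus; test concentration not given here.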 As to conditions: RPMI8226 myeloma viability, higher = more signal.
Assay [6] in a line: JC-1 mitochondrial signal, unstimulated HepG2 cells – cell-based, JC-1 fluorescence, 24 h, 100 nL compound, profiling panel (AID 1167). Note: test concentration not given here. Particulars: HepG2 mitochondrial potential, higher = more signal.
Assay [7] can be described thus: JC-1 mitochondrial signal, unstimulated adipocytes – cell-based, JC-1 fluorescence, 3T3-L1 adipocytes, 24 h, 100 nL compound, profiling panel (AID 1168). Note: test concentration not given here. Particulars: JC-1 mitochondrial fluorescence, higher = more signal, called active from +8 up or from −8 down.
Assay [8] is described as follows: JC-1 mitochondrial signal, unstimulated myeloma cells – cell-based, JC-1 fluorescence, RPMI8226, 24 h, 100 nL compound, profiling panel (AID 1169). Note: test concentration not given here. As to conditions: JC-1 mitochondrial potential fluorescence, higher = more signal.
A short description of assay [9]: JC-1 mitochondrial signal, unstimulated MM1S myeloma – cell-based, JC-1 fluorescence, 24 h, 100 nL compound, profiling panel (AID 1170). Note: test concentration not given here. Particulars: MM1S mitochondrial potential, higher = more signal.
Assay [10] in a line: resazurin metabolic signal in A549 cells – cell-based, resazurin fluorescence, 24 h, PK04 Diversity Set, profiling panel (AID 1171). Note: test concentration not given here. Particulars: A549 viability, higher = more signal, called active from +8 up or from −8 down. (In general: Alamar Blue is a resazurin reagent that responds to reducing activity.)
A short description of assay [11]: resazurin metabolic signal in HepG2 cells – cell-based, resazurin fluorescence, 24 h, PK04 Diversity Set, profiling panel (AID 1172). Note: test concentration not given here. As to conditions: HepG2 viability, higher = more signal.
A short description of assay [12]: budding yeast growth changes without added modifier – OD600, strain BY4716, 24 h, basal condition, primary screen (AID 1173). Particulars: S. cerevisiae BY4716 growth, OD600, 24 h; higher = more signal, called active from +8 up or from −8 down.
Assay [13] is described as follows: viability profiling in MM1S myeloma cells – cell-based, resazurin fluorescence, basal, 24 h, PK04 Diversity Set, profiling panel (AID 1174). Note: test concentration not given here. Particulars: higher = more signal, called active from +8 up or from −8 down.
The target of assay [14] is Dihydroorotate dehydrogenase (quinone), mitochondrial (Plasmodium falciparum (isolate 3D7)) (UniProt Q08210). In words: inhibition of P. falciparum DHODH – biochemical, C-terminal His tag, absorbance 600 nm, primary screen (AID 1175).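 Note: recombinant parasite enzyme with a five histidine tag at its C terminus; test concentration not given here.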 As to conditions: PfDHODH enzyme, DCIP absorbance 600 nm; higher = more signal, called active from +8 up or from −8 down.
A short description of assay [15]: growth modulation of vineyard yeast isolate – strain RM11-1a, OD600, basal, 24 h, primary screen (AID 1177).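 Note: cultures grown under basal conditions with no added stressor; test concentration not given here.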 As to conditions: S. cerevisiae RM11-1a growth, OD600, 24 h; higher = more signal, called active from +8 up or from −8 down.
Assay [16] in a line: growth of efflux-deficient E. coli DRC39 – strain DRC39, OD650, 24 h, E. coli filamentation inducers, primary screen (AID 1178).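 Note: growth measured as culture turbidity by optical density at 650 nm; test concentration not given here.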 As to conditions: E. coli DRC39 acrAB, higher = more signal, called active from +8 up or from −8 down.
The nature of assay [17]: growth of efflux-deficient E. coli DRC39 – strain DRC39, OD650, 48 h, E. coli filamentation inducers, primary screen (AID 1179).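 Note: screen aims at cell division blockers that make cells filament.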 Particulars: E. coli DRC39 delta-acrAB growth, higher = more signal, called active from +8 up or from −8 down.
The nature of assay [18]: viability profiling in RPMI8226 myeloma cells – cell-based, resazurin fluorescence, basal, 24 h, PK04 Diversity Set, profiling panel (AID 1180).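 Note: RPMI8826 multiple myeloma cell line at 5000 cells per well; test concentration not given here.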 As to conditions: higher = more signal.
For assay [19], the target named is E3 ubiquitin-protein ligase XIAP (Homo sapiens) (UniProt P98170). In words: small molecules binding XIAP protein – biophysical, small-molecule microarray, fluorescence 635 nm, primary screen (AID 1181).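 Note: score merges 667 nm emission and signal to noise over triplicate slides.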 Particulars: higher = more signal.

The structures appear in SMILES notation. Calls of active or inactive are those of the source.

Sequence of Dihydroorotate dehydrogenase (quinone), mitochondrial (Plasmodium falciparum (isolate 3D7)) (Q08210 whole entry, looked up): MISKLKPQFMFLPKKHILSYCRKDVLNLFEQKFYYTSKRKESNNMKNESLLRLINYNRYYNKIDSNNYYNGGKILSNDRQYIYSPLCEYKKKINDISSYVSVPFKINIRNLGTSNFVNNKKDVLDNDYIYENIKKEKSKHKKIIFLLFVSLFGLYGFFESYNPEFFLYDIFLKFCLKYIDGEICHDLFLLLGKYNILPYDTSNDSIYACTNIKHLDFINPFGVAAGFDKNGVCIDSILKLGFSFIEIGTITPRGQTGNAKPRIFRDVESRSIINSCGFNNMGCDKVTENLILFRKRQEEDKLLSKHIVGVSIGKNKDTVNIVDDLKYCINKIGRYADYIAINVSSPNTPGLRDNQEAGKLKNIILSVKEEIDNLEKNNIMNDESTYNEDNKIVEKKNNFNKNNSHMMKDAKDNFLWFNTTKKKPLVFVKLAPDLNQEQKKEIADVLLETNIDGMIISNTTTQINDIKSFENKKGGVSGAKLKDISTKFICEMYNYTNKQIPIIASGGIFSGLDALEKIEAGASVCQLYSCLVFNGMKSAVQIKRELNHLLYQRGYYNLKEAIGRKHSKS
Sequence of E3 ubiquitin-protein ligase XIAP (Homo sapiens) (P98170 whole entry, looked up): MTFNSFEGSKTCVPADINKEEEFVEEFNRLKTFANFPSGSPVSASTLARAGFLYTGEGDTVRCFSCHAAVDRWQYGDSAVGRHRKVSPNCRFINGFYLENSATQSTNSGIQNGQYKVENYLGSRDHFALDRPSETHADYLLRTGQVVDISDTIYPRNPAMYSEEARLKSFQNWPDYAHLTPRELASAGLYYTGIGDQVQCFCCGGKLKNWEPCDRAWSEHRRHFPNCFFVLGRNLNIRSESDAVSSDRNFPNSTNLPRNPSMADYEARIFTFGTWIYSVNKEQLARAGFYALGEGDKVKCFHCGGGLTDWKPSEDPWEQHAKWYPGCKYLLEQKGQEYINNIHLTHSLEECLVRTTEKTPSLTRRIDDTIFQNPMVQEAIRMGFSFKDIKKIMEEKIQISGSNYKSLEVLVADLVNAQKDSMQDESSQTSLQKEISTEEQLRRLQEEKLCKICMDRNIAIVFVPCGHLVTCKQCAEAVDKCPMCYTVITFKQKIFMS

For `CC(C)[Si](OCCCNS(=O)(=O)c1ccc(Br)cc1)(C(C)C)C(C)C`, the z-score in [1] is 0.0609; in assay [2], 0.279; in [3], -2.5; in [4] it was -3.23; in assay [5], -4.09; in assay [6], -3.5. The z-score is 2.29 (inactive) in assay [7]; -0.218 in [8]; 0.727 in [9]; -0.116 (inactive) in assay [10]; 1.49 in assay [11]; -1.79 (inactive) in assay [12]. Moreover, the z-score in [13] was 0.766 (inactive); in assay [15], -2.85 (inactive); in [16], 2.79 (inactive); in assay [17], 2.3 (inactive); in assay [18] it was -1.26. For the same compound, the values for the composite z-score in assay [14] and in assay [19] were 0.0026 (inactive) and -0.18, respectively.

In the case of `COc1ccc(CCNC(=O)[C@@]2(c3ccc([N+](=O)[O-])cc3)CC(=O)N(C(C)C)[C@@H]2c2ccc(CO)cc2)cc1`, the z-score in [1] was 0.755; in assay [2], 1.52; in [3], -0.627; in [4], 0.701; in [5], 0.159; in assay [6], -0.0592. In addition, the z-score in assay [7] was -0.209 (inactive); in assay [8] it was 1.05; in assay [9], 0.323; in [10], 0.1 (inactive); in [11], 0.483; in [12], -1.12 (inactive). Further, the z-score in [13] was 1.56 (inactive); in [15], -1.28 (inactive); in assay [16], 0.793 (inactive); in [17] it was 0.479 (inactive); in [18], 1.19. The figures for the composite z-score in assay [14] and in assay [19] were -0.704 (inactive) and -0.154, respectively.

Take `CCN1C(C)=C(C(=O)OC)[C@@H](c2ccccc2)N2C(=O)[C@@]3(C(=O)OC)O[C@@]12[C@@H]1C(=O)N(c2ccccc2)C(=O)[C@@H]13`: the z-score in assay [1] was 0.0365; in assay [2], 1.67; in [3], -0.805; in assay [4], 0.871; in assay [5] it was -0.892; in assay [6] it was 0.564. The z-score in assay [7] was 1.17 (inactive); in [8] it was 1.22; in assay [9] it was 0.0907; in [10] it was 0.677 (inactive); in assay [11], 0.392; in assay [12], -1.07 (inactive). Also, the z-score in [13] is 0.839 (inactive); in assay [15], -0.85 (inactive); in assay [16] it was -0.631 (inactive); in [17], -0.21 (inactive); in assay [18], 1.21. In addition, the composite z-score in [14] was 0.295 (inactive); in [19], -0.18.

Take `C[C@]1(C(=O)NCc2ccccc2)c2ccccc2C(=O)N(Cc2cc(C(F)(F)F)cc(C(F)(F)F)c2)[C@H]1c1ccc(CO)cc1`: the z-score was 0.0361 in assay [1]; 1.95 in [2]; 0.292 in assay [3]; -0.951 in assay [4]; -1.46 in [5]; 1.07 in assay [6]. Also, the z-score in [7] was -0.122 (inactive); in assay [8], -0.155; in [9], -0.177; in assay [10] it was 0.805 (inactive); in assay [11], -0.331; in assay [12], -1.35 (inactive). Further, the z-score is 0.865 (inactive) in assay [13]; -2.4 (inactive) in assay [15]; 1.04 (inactive) in assay [16]; 0.528 (inactive) in [17]; 1.12 in [18]. The values for the composite z-score in [14] and in assay [19] were -1.4 (inactive) and -0.177, respectively.

Regarding `CO[C@@H]1COC(=O)[C@H](C)NC(=O)CC=C[C@@H](C)[C@H](OC)COC(=O)[C@H](C)NC(=O)CC=C[C@H]1C`, the z-score in [1] was 1.2; in assay [2], -0.0006; in assay [3], 1.01; in [4] it was 0.419; in [5] it was 0.973; in [6], 0.51. For the same compound, the z-score in assay [7] was 1.44 (inactive); in assay [8] it was -1.04; in assay [9] it was 1.95; in assay [10], 0.787 (inactive); in assay [11], 0.542; in [12] it was -0.786 (inactive). Besides, the z-score in assay [13] was 0.102 (inactive); in assay [15] it was -0.161 (inactive); in assay [16] it was 0.884 (inactive); in [17], 0.552 (inactive); in [18], -0.171. The values for the composite z-score in [14] and in [19] were 0.32 (inactive) and -0.142, respectively.
